# The supplement of paper PMC4840960
# Structures can show the parent of a compound that is named as a salt. ± gives the standard deviation of the averaged measurements.
# Key:
# [1] = system: E18 rat cortical neuron-glia co-culture; experiment: fiber score / MBP score (myelination specific beyond OL differentiation) (ratio); higher = more myelination-specific MBP alignment; settings: treatment time: 8 days (DIV5-DIV13)
# How it was run: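 The measure is the ratio of fiber score to MBP score, where fiber score is continuous MBP fiber length per Olig2+ nucleus and MBP score is thresholded MBP area × intensity per Olig2+ nucleus. Primary E18 rat cortical co-cultures received library compounds at 1 or 5 µM in myelination medium from DIV5 to DIV13, then were fixed in 4 % paraformaldehyde and stained for MBP, Olig2 and DAPI before analysis of four 10X fields per well in duplicate wells.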
# [2] = system: E18 rat cortical neuron-glia co-culture; experiment: myelination (MBP fiber length per Olig2+ nucleus), % of 1 µM DAPT response (DMSO = 0) (% of DAPT); higher = more myelination, active = 50 or more; settings: treatment time: 8 days (DIV5-DIV13)
# How it was run: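 The myelination value was the continuous straight MBP fiber length per Olig2+ nucleus, scaled between 0.1 % DMSO (0) and a 1 µM positive control (100). It was measured in primary E18 rat cortical co-cultures treated with library compounds at 1 or 5 µM in myelination medium from DIV5 through DIV13. Cells were fixed in 4 % paraformaldehyde and stained for MBP, Olig2 and DAPI, and four 10X fields per well were imaged in duplicate wells.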
Compound,fiber score / MBP score ([1]; 1 µM),fiber score / MBP score ([1]; 5 µM),myelination ([2]; 1 µM),myelination ([2]; 5 µM)
Cc1ccc(-c2cc(C(F)(F)F)nn2-c2ccc(S(N)(=O)=O)cc2)cc1 [Celecoxib],0.757,1.01,-5.22 (inactive),-0.0582 (inactive)
CN1CCN2c3ncccc3Cc3ccccc3C2C1 (stereo not drawn) [Remergil],0.819,0.663,4.96 (inactive),-19.4 (inactive)
CC(C)(C)C(O)/C=C/c1ccc2c(c1)OCO2 (stereo not drawn) [Stiripentol],0.738,0.84,-11.3 (inactive),-6.09 (inactive)
CC1COc2c(N3CCN(C)CC3)c(F)cc3c(=O)c(C(=O)O)cn1c23 (stereo not drawn) [Ofloxacin],0.775 ± 0.041,0.784 ± 0.19,-16.9 (inactive),-17 (inactive)
Cc1c(OCC(F)(F)F)ccnc1C[S+]([O-])c1nc2ccccc2[nH]1 (stereo not drawn) [Lansoprazole],0.767,1.37,-17.3 (inactive),65.6
CCC(C)(C)C(=O)O[C@H]1C[C@@H](C)C=C2C=C[C@H](C)[C@H](CC[C@@H]3C[C@@H](O)CC(=O)O3)[C@H]21 [Simvastatin],1.17,3.15,-17.5 (inactive),30 (inactive)
CC1(C)S[C@@H]2[C@H](NC(=O)Cc3ccccc3)C(=O)N2[C@H]1C(=O)O [Penicillin G],0.898,1.19,12.3 (inactive),4.95 (inactive)
C[C@@H](c1ncncc1F)[C@](O)(Cn1cncn1)c1ccc(F)cc1F [Voriconazole],0.693,0.824,-40.5 (inactive),-29.3 (inactive)
CCC[C@@H]1C[C@@H](C(=O)N[C@@H]([C@H]2O[C@H](SC)[C@H](O)[C@@H](O)[C@H]2O)[C@@H](C)O)N(C)C1 [Lincomycin],0.754,0.914,-22.9 (inactive),7.24 (inactive)
O=C(O[C@@H]1C[C@@H]2C[C@H]3C[C@H](C1)N2CC3=O)c1c[nH]c2ccccc12 [Dolasetron],0.649,0.701,-3.78 (inactive),-14.7 (inactive)
CCOC(=O)N1CCC(=C2c3ccc(Cl)cc3CCc3cccnc32)CC1 [Loratadine],0.832,0.575,-5.25 (inactive),-5.18 (inactive)
C=CC1=C(C(=O)O)N2C(=O)[C@@H](NC(=O)/C(=N\O)c3csc(N)n3)[C@H]2SC1 [Cefdinir],0.926,0.824,1.23 (inactive),-0.0683 (inactive)
CC(=O)OCC(=O)[C@@]12OC(C)(C)O[C@@H]1C[C@H]1[C@@H]3C[C@H](F)C4=CC(=O)C=C[C@]4(C)[C@@]3(F)[C@@H](O)C[C@@]12C [Fluocinonide],0.861,0.291,-38 (inactive),-66.2 (inactive)
CNC(=N)NCCC[C@H](N)C(=O)O,0.684,0.854,-37.1 (inactive),-9.76 (inactive)
C[N+]1(C)CCC(OC(=O)C(O)(c2ccccc2)C2CCCC2)C1 (stereo not drawn) [Glycopyrrolate],0.689 ± 0.14,0.888 ± 0.085,-12.1 (inactive),-2.31 (inactive)
CC(C)NCC(O)c1ccc(O)c(O)c1 (stereo not drawn) [Isoproterenol],0.965,0.931,13.7 (inactive),10.5 (inactive)
O=C1CN(/N=C/c2ccc(-c3ccc([N+](=O)[O-])cc3)o2)C(=O)N1 [Dantrolene sodium salt dihydrate],0.33,0.372,-11.8 (inactive),-14.2 (inactive)
CCCCC1=NC2(CCCC2)C(=O)N1Cc1ccc(-c2ccccc2-c2nnn[nH]2)cc1 [Irbesartan],0.679,0.752,-12.8 (inactive),-10.8 (inactive)
COCCCOc1ccnc(C[S+]([O-])c2nc3ccccc3[nH]2)c1C (stereo not drawn) [Rabeprazole],0.82,0.912,-11.1 (inactive),10.6 (inactive)
CC(C)Oc1ccc2c(=O)c(-c3ccccc3)coc2c1 [Ipriflavone],0.908,0.957,-8.04 (inactive),-7.62 (inactive)
C[C@H]1O[C@@H](O[C@H]2[C@@H](O)C[C@H](O[C@H]3[C@@H](O)C[C@H](O[C@H]4CC[C@@]5(C)[C@H](CC[C@@H]6[C@@H]5C[C@@H](O)[C@]5(C)[C@@H](C7=CC(=O)OC7)CC[C@]65O)C4)O[C@@H]3C)O[C@@H]2C)C[C@H](O)[C@@H]1O [Digoxin],1.37,1.46,34 (inactive),68.2
CN[C@@H]1[C@H](O)[C@H](NC)[C@H]2O[C@@]3(O)C(=O)C[C@@H](C)O[C@H]3O[C@@H]2[C@H]1O [Spectinomycin],0.923,1.03,-3.04 (inactive),-4.31 (inactive)
